Source: PubChem BioAssay (several laboratories)
Yp Topo-I inh: Y. pestis Topo-I inhibition via cleavage products. Y. pestis Topo-I cleavage product accumulation, plate reader. activity, % at 10 µM. hit rate 0.064% among 360,000; in the data active means activity above about 50%, passing the limit was not always enough; inconclusive means no clear call, values can overlap the other calls
VHR inh abs: DUSP3 (human) phosphatase inhibition. hit rate 0.52% among 290,000. inhibition, % at 13.3 µM. recombinant VHR phosphatase, pNPP absorbance; in the data active means inhibition above about 50%
TcdB inh: inhibitors of Clostridioides difficile toxin B glycohydrolase. P18177. TcdB glycohydrolase enzymatic assay, plate reader. inhibition, % at 9.99 µM. hit rate 0.24% among 350,000; in the data active means inhibition above about 10%
Vc quorum ag: quorum light induction in luxS cqsA deficient V. cholerae | activation, % at 18.7 µM | V. cholerae BH1578 lux reporter, luminescence, 6 h | hit rate 0.16% among 350,000; in the data active means activation mostly above about 9.7%, no sharp cut-off; inconclusive means no clear call, values can overlap the other calls; inactive means mostly below about 3.7%
PfHsp40 yeast: restores yeast growth despite PfHsp40 toxicity; S. cerevisiae expressing PfHsp40, growth rescue, ATP luminescence; growth rescue, % at 12.5 µM; hit rate 0.68% among 340,000; in the data active means growth rescue above about 28%, passing the limit was not always enough; inconclusive means no clear call, values can overlap the other calls;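 further: yeast W303a lacking pdr1 and pdr3 grown in galactose medium; growth measured after three days at 30 °C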
BioA inh: inhibitors of Mycobacterium tuberculosis BioA enzyme. inhibition, % at 9.99 µM. AID 602481. hit rate 0.096% among 360,000. purified M. tuberculosis BioA enzyme, plate reader; in the data active means inhibition above about 40%; inconclusive means no clear call, values can overlap the other calls
An asterisk follows results filed as active; i = inactive; ? = inconclusive; · = no result shown. Most compounds without a hit are left out; they make up all but 1.2% or so of the library.

SMILES | Yp Topo-I inh | VHR inh abs | TcdB inh | Vc quorum ag | PfHsp40 yeast | BioA inh
COc1ccc(C)cc1NC(=O)C(OC(=O)c1cnccn1)c1ccccc1 (stereo not drawn) | 7 | · | -1 | -1 | 1 | 4
CC1(C)CC(=O)C=C(Nc2ccc(O)cc2)C1 | -1 | · | 25* | i | · | 1
Cc1cc(N/N=C/c2ccccc2[N+](=O)[O-])nc(-n2nc(C)cc2C)n1 | -5 | 26 | -1 | i | 55* | -1
COc1ccc(/C=N/NC(=O)c2c(-c3ccccc3)noc2C)cc1[N+](=O)[O-] | 9 | 4 | 1 | i | 0 | 2
CCN(CC)c1ccc(C=NCCNS(=O)(=O)c2ccc(C)cc2)cc1 | 1 | 57* | 1 | i | 0 | -2
Cc1cc(NC(=O)CSc2ncccn2)no1 | -2 | 4 | 4 | 0 | -1 | -2
COc1ccc(-c2[nH]ncc2N=Nc2ccccc2)cc1 | 6 | 21 | 1 | i | 50* | ·
Cc1nc(N2CCN(C)CC2)c2c(C)c(C(=O)Nc3ccc(F)cc3)sc2n1 | -4 | 55* | · | i | 0 | 15
COc1cc(NC(=O)CCc2nnc3ccc(N4CCC(C)CC4)nn23)cc(OC)c1 | 4 | -17 | 10* | -1 | 1 | 0
COC(=O)Cc1ccc(NC(=S)N2CCN(c3cccc(O)c3)CC2)cc1 | -3 | 55* | · | 0 | -2 | ·
Cc1ccccc1NC(=O)c1cccc(S(=O)(=O)N2CCCCC2)c1 | 2 | 12 | 1 | 1 | 0 | 0
O=C(NCc1cccc(Cl)c1)C1Cc2c(-c3cccc(F)c3)ccnc2O1 (stereo not drawn) | 24 | · | 2 | 0 | · | 1
COc1ccc(NC(=O)/C(=C\c2ccccc2)NC(=O)c2ccco2)cc1 | 5 | 22 | 1 | 0 | 0 | ·
Cc1ccc(/C=N/NC(=O)Cc2c(F)cccc2Cl)s1 | 25 | 53* | 0 | i | -2 | -1
O=C(CN1CCN(c2ccccn2)CC1)Nc1cc(F)ccc1F | 2 | · | 1 | -6 | -1 | 7
Cc1cccc(/C=N/NC(=O)c2c(-c3ccccc3)noc2C)c1O | -2 | 18 | -1 | 0 | 0 | -1
NNC(=O)c1ccccc1OCCOc1ccccc1 | 34 | 55* | 2 | 0 | 2 | 0
CC(C)[C@H]1C=C(C(=O)O)O[C@@H](OCCCCO)C1 | 6 | 3 | 0 | i | 56* | -1
O=C(CSc1c2c(nc3cc(Cl)ccc13)CCCC2)NCCN1CCOCC1 | -3 | -1 | 2 | i | -1 | ·
C[C@H]1CN([C@@H](C)CO)C(=O)c2cc(N(C)C)ccc2O[C@H]1CN(C)Cc1ccc(-c2ccccc2)cc1 | · | · | -6 | · | · | 0
Cc1onc(-c2ccccc2)c1C(=O)NC(=S)NNC(=O)c1ccco1 | 0 | -6 | 2 | 1 | 50* | 0
COC(=O)c1cccc2c1-c1ccccc1/C2=N/O | -3 | 13 | · | i | 331* | -2
CCCn1c(SCC(=O)N2CCN(C(=O)c3ccco3)CC2)nc2ccccc2c1=O | 9 | 7 | 2 | -1 | 74* | ·
S=c1[nH]nc(-c2cc(-c3ccccc3)n[nH]2)n1/N=C/c1ccc(Cl)cc1 | 18 | -1 | 0 | -1 | -1 | 0
CC(=NO)C1CCC2C3CCC4=CC(=NO)CCC4(C)C3C(O)CC12C (stereo not drawn) | 15 | · | 2 | 17* | -1 | 0
SMILES | Yp Topo-I inh | VHR inh abs | TcdB inh | Vc quorum ag | PfHsp40 yeast | BioA inh
Cc1ccc(N2CC(C(=O)NC3CCC(C)CC3)CC2=O)cc1 (stereo not drawn) | 8 | 14 | 0 | i | 1 | -1
O=C(Nc1ccccc1)NC1CCS(=O)(=O)C1 (stereo not drawn) | 3 | 4 | · | 1 | 8 | 0
O=C1Nc2ccc(Br)cc2C1Cc1ccccc1F (stereo not drawn) | 5 | 12 | 28* | 0 | -1 | 1
Cc1cnc(C)c(N(C)NC(=S)Nc2ccccc2)n1 | -7 | -8 | -2 | 0 | -3 | ·
CCc1cc(C(=O)Nc2nc(-c3ccccn3)cs2)sc1C | -14 | · | 0 | i | 365* | -2
Cc1cc(C(=O)Nc2ncc(C)s2)c2ccccc2n1 | -1 | -9 | 10* | i | 2 | ·
N#CC1=C2C=CC=CN2CC1=O | 3 | 8 | · | i | 3 | -2
COc1ccc(-c2sc3ccccc3c2C#Cc2cncn2C)cc1 | 13 | · | 2 | -1 | 414* | 0
Cc1ccc(CNC(=O)CSc2c3c(nc4cc(Cl)ccc24)CCCC3)o1 | 0 | 25 | · | 26* | 1 | 0
COc1ccccc1N1CCN(S(=O)(=O)c2cn(C)c(=O)n(C)c2=O)CC1 | 2 | -2 | -1 | 0 | 1 | 0
COc1ccc(-c2ccnc(SCC(=O)N3CCN(c4ccccc4)CC3)n2)cc1 | 8 | 25 | 0 | i | 105* | -2
C[C@@H]1CN([C@H](C)CO)C(=O)c2cccc(NC(=O)C3CC3)c2O[C@@H]1CN(C)S(=O)(=O)c1cccs1 | · | · | -1 | · | · | -1
NNC(=O)c1ccc2nc(-c3ccc(Br)cc3)cn2c1 | -12 | 22 | -3 | -1 | 71* | ·
Cc1ccc(NS(=O)(=O)c2ccc(N3CCN(c4ccc(O)cc4)CC3)c([N+](=O)[O-])c2)c(C)c1 | -7 | -4 | -5 | -1 | 70* | 0
COc1ccc(CCNC(=O)CC(C)S(=O)(=O)c2ccc3c(c2)NC(=O)CO3)cc1OC (stereo not drawn) | -3 | 59* | 2 | i | 1 | ·
Cc1cc(=O)oc(C)c1C(=O)NCC1CCCO1 (stereo not drawn) | -7 | -12 | · | 0 | -2 | -2
C/C(=N/N=C1\SCC(=O)N1c1ccccc1)c1ccc(C)cc1 | 4 | -30 | 1 | -1 | 0 | -1
Cc1cc(N)n(-c2ccc3ccccc3c2)n1 | 4 | 34 | · | -1 | 0 | 1
O=C(CSC1=NCCS1)NC(NC(=O)CSC1=NCCS1)c1ccccc1 | 12 | 20 | 2 | -1 | -1 | ·
CCN(CC)c1ccc(NC(=O)CN(C)Cc2cccs2)cc1 | 29 | 53* | -1 | 0 | -1 | 0
Cc1cc(=O)[nH]c(N/N=C/c2c(O)n(-c3ccccc3)c(=O)c3ccccc23)n1 | -10 | 3 | -1 | 0 | 1 | -1
CN(CC(=O)O/N=C(\N)c1ccc([N+](=O)[O-])cc1)S(=O)(=O)c1ccccc1 | -3 | 8 | · | -3 | -1 | 0
CC(=O)Nc1cccc(OCc2ccc(F)cc2)c1 | -6 | 8 | 2 | 0 | 70* | ·
Cc1ccc(S(=O)(=O)NCCCCCC(=O)NC(C)(C)CO)cc1 | -2 | 21 | · | i | 51* | ·
ONC(=Nc1ccccc1Cl)c1ccccc1Cl | 1 | -5 | 17* | 2 | 0 | 2
CC(NC(=S)NC1CCCCC1)c1ccccc1 (stereo not drawn) | -4 | 23 | 2 | -1 | -1 | 0
